# Compound activity: PubChem, National Center for Advancing Translational Sciences (NCATS)
# PI5P4K alpha inh – qHTS for Inhibitors of phosphatidylinositol 5-phosphate 4-kinase (PI5P4K); Phosphatidylinositol 5-phosphate 4-kinase type-2 alpha (Homo sapiens), P48426; PI5P4Kalpha enzyme, ADP-Glo luminescence, 60 min; stronger effect = lower value; max response, %; 330,000 compounds, 1.2% hits; AID 652105, 2013; active means max response of -50% or lower; inconclusive means between -30% and -50%; inactive means -30% or higher; further: value at the top dose of about 77 µM
#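 Quantitative HTS of the MLSMR library against PI5P4Kalpha with substrate. ATP added last at 5 microM final; room temperature, 60 minutes. Remaining ATP depleted, ADP converted and read as luminescence.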
# Pin1 inh – qHTS Assay to Find Inhibitors of Pin1; Peptidyl-prolyl cis-trans isomerase NIMA-interacting 1 (Homo sapiens), Q13526; Pin1 FP peptide displacement, HiFluor488, 10 min; Potency, µM (series often up to 115 µM), without a hit: top-dose activity, negative = inhibition, most hits filed as inhibitors; 390,000 compounds, 0.009% hits; active means well fitted inhibition curve with a large enough effect in the polarisation, with a control signal flat, not every such curve was filed as active; inconclusive means small, poorly fitted or top-dose-only effect, or effect the other way, or a change in a side signal; inactive means no such curve, though single readings can be large or run the other way; the % refers to the polarisation; further: potency means the concentration at half of the fitted maximal effect
# Target sequence (Q13526 whole entry, looked up): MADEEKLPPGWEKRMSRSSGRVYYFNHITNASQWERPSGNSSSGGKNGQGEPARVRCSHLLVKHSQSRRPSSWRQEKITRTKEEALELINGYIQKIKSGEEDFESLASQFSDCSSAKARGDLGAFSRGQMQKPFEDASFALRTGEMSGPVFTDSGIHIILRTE
# PGK inhibitor – qHTS Assay to Find Inhibitors of Phosphoglycerate Kinase; PGK/GAPDH coupled, Kinase-Glo luminescence, 60 min; Potency, µM (highest dose often 57.5 µM), for inactives: at the top dose activity change, negative = inhibition, hits mostly inhibitors; 380,000 compounds, 0.043% hits; further: potency means the concentration at half of the fitted maximal effect; nearly all actives have a fitted effect of over 60% in size
#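 Recombinant glycosomal PGK reaction used 1,3-bisphosphoglycerate generated in-well by GAPDH (100nM final) in 100mM TEA pH 7.6, 5mM MgCl2, 0.01% Tween-20. After 60 minutes at room temperature, ATP was read by Kinase-Glo Plus luminescence end-point.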
# PI4K2A inh – qHTS for small molecular inhibitors of PI4K2A; purified PI4K2A, ADP-Glo luminescence, 1 h; stronger effect = lower value; AID 1346378, 2018; 420,000 compounds, 0.13% hits; activity change, negative = inhibition, % at 76.9 µM; in the data active means activity change below about -50%; inconclusive means mostly about -30% to -49%;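 further: -100% = wells without enzyme as full effect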
# Target sequence (Q9BTU6 whole entry, looked up): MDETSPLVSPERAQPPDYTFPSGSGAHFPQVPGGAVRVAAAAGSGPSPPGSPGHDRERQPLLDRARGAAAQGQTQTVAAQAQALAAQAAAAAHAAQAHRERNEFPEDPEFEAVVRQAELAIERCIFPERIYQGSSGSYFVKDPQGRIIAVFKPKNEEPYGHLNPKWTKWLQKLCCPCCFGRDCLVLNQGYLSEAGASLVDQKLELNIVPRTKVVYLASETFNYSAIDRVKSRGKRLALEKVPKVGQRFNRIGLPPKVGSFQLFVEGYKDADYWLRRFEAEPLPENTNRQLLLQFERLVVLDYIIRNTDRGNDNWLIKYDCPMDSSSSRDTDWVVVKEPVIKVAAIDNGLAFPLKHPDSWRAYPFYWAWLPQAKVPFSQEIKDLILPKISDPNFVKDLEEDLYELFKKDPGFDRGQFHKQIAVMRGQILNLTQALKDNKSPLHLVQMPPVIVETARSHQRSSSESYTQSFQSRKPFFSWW
#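 PI4K2A activity was measured by ADP-Glo luminescence: enzyme (4 ug/mL stock) and phosphatidylinositol (1.2 mM stock) in Tris pH 7.5/MgCl2/EGTA/Triton X-100 buffer were reacted with ATP (300 microM stock) for one hour at ambient temperature.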
# RGS12 GoLoco inh – qHTS Assay for Inhibitors of RGS12 GoLoco Motif Activity (Red Fluorophore); AID 880, 2007; 230,000 compounds, 0.44% hits; Guanine nucleotide-binding protein G(i) subunit alpha-1 (Homo sapiens), P63096; Potency, µM (top dose mostly 61.6 µM), for the others: at the top dose activity, negative = inhibition, hits mostly inhibitors; Gai1:RGS12 GoLoco peptide FP, rhodamine, 10 min; active means well fitted inhibition curve with a large enough effect, not every such curve was filed as active; inactive means no such curve, though single readings can be large or run the other way; further: potency means the concentration at half of the fitted maximal effect; nearly all actives have a fitted effect of over 30% in size
# GCN5L2 inh – qHTS Assay for Inhibitors of GCN5L2; Histone acetyltransferase KAT2A (Homo sapiens), Q92830; GCN5L2 HAT assay, ThioGlo1 CoA-SH fluorescence; Potency, µM (doses to about 58.9 µM), without a hit: at the highest dose activity change, negative = inhibition, hits mostly inhibitors; 390,000 compounds, 0.21% hits; further: potency means the concentration at half of the fitted maximal effect
#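 qHTS, 1536-well. 20nM enzyme, pH 7.5 HEPES/EDTA/Tween-20 buffer; 15 min compound preinc., RT. Start: 75uM H3(1-25), 70uM AcCoA, 50uM ThioGlo1. Read Ex340/Em540 at t=0 (autofluorescence flag) and t=20 min.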
# * hit, by the source's call; i = inactive; u = inconclusive; x = no result given; ! = a repeat was not active. Compounds with a hit are over-represented: about 1.2% of the library has one in this group of screens. Unless noted, the call rests on the fitted dose curve; in most records, active means well fitted curve in the direction sought with a large enough effect; inconclusive means small, poorly fitted or top-dose-only effect, or another doubt; inactive means no such curve, though single readings can be large; an effect the other way counts as inactive or inconclusive. Unless noted, on the % scale 0 is the no-effect control and ±100 the full control effect.
SMILES,PI5P4K alpha inh,Pin1 inh,PGK inhibitor,PI4K2A inh,RGS12 GoLoco inh,GCN5L2 inh
O=C(O)c1ccccc1/C=N/NC(=O)c1cc(-c2ccco2)nc2ccccc12,-94.0*,u,u,-20.8,36.4%,u
COc1cc(NCCCC(C)N)c2ncccc2c1 (stereo unspecified),-3.2,u,i,-51.5*,28.2µM*,-1.0%
COCCOC(=O)C1=C(C)NC(=O)NC1c1cccc(F)c1 (stereo unspecified),-1.0,5.4%,-2.9%,5.3,x,-11.6%
CC(C)=NNc1cc([N+](=O)[O-])cc2c1C(=O)N(C)S2=O (stereo unspecified),-4.2,-0.5%,-12.1%,-1.7,-6.8%,-9.6%
O[C@H]1C[C@H](c2ccccc2)N(Cc2cccs2)C[C@@H]1n1cc(-c2ccc(F)cc2)nn1,8.4,x,i,1.0,x,x
N#Cc1ccc(NC(=O)N2CCC(c3nc4c(nnn4Cc4cccc(Cl)c4)c(=O)[nH]3)CC2)cc1,x,4.7%,5.0%,3.2,4.9%,-8.3%
COc1cc(Cl)c(C)cc1NC(=O)CSc1ncc(S(=O)(=O)c2ccc(C(C)(C)C)cc2)c(=O)[nH]1,x,x,u,-26.7,x,17.8µM*
CN(C)c1ccc(C=c2c3ccccc3n3c2cc(-c2ccccc2)[n+]3C)cc1,-50.9*,u,-15.7%,u,x,x
COc1ccc(C(=O)c2cc3ccc(O)cc3oc2=O)cc1,x,-2.8%,x,-52.8*,9.5%,-4.9%
COc1ccc(Cc2nnc(NC(=O)Cc3cccs3)s2)cc1OC,-92.0*,u,u,-11.6,30.4%,u
C=CC[C@@H](CC(=O)NCCO)C(=O)NC[C@H](OC(=O)[C@@H](CC=C)Cc1ccc(F)cc1)c1ccccc1,6.4,-1.5%,i,-51.5*,x,-7.2%
O=C(/C=C/c1ccco1)N1CCc2ccccc21,u,-1.0%,u,-52.9*,10.1%,-2.8%
COc1ccc(N2CSC3=C(C#N)C(c4cc(OC)c(OC)cc4OC)CC(=O)N3C2)c(OC)c1 (stereo unspecified),u,50.3%,i,-12.9,-8.2%,-22.0%
O=C(O)C1(C(=O)O)CCC1.[NH2-].[NH2-].[Pt+2],x,x,x,-16.1,x,20µM*
CN(C)c1ccc(/C=N/NC(=O)c2ccccn2)cc1,-27.3,-9.4%,u,-50.1*,8.0%,-6.1%
[O-][n+]1onc2c1CCC(=N/O)/C2=N\Nc1ccccc1,x,x,x,x,14.1µM*,u
C/C(=C\c1ccccc1)CN1CCN(c2ccccc2)CC1,x,-7.9%,-10.0%,15.1,-14.5%,0.6%
O=C(CSc1nnc(-c2ccc([N+](=O)[O-])cc2)o1)Nc1ccccc1,x,-7.4%,x,0.4,x,-1.9%
Cc1ccnc(NS(=O)(=O)c2ccc(NC(=O)c3ccc(N4C(=O)CCC4=O)cc3)cc2)n1,-63.9*,-0.1%,-9.3%,-8.4,11.7%,-5.2%
C[n+]1ccccc1/C=N/O,10.6,-2.1%,-10.1%,-0.7,-0.6%,-1.4%
O=C(NC(=S)Nc1nc2c(s1)CSc1ccccc1-2)c1ccccc1,-4.2,-0.7%,-0.7%,1.7,-14.5%,-13.6%
COc1cc(C2c3c([nH]c(=O)[nH]c3=O)Nc3ccc4ccccc4c32)ccc1O (stereo unspecified),-6.4,1.1%,u,0.6,9.8%,-9.4%
O=C1c2cc(CO)cc(O)c2C(=O)c2c(O[C@@H]3OC(CO)[C@@H](O)[C@@H](O)[C@@H]3O)cccc21 (stereo partly specified),-11.2,10.7%,-4.4%,0.1,x,x
CN1CCN(CC(=O)Nc2sc3c(c2C(=O)Nc2ccccc2)CCCC3)CC1,-0.9,1.5%,3.9%,-2.8,x,-12.4%
CC(C)(C)c1ccc(S(=O)(=O)c2cnc(SCC(=O)Nc3ccc(F)c(Cl)c3)[nH]c2=O)cc1,x,x,u,-0.6,x,28.2µM*
SMILES,PI5P4K alpha inh,Pin1 inh,PGK inhibitor,PI4K2A inh,RGS12 GoLoco inh,GCN5L2 inh
O=C1CNC(=O)/C1=C\c1ccc(O)cc1,-61.6*,0.7%,-0.4%,-3.8,4.8%,1.3%
CCCCCCCCOc1ccc(C2OC34CCCCC3C(C#N)(C#N)C2(C#N)C(=N)O4)cc1 (stereo unspecified),1.7,u,-9.1%,-8.5,28.2µM*,-6.8%
CC(=O)N(Nc1ccccc1)c1ccccc1,0.2,-0.8%,-10.4%,-1.0,x,-20.9%
O=C(CSc1nc2c(cnn2-c2ccc(F)cc2)c(=O)[nH]1)Nc1ccccc1C(F)(F)F,x,17.2%,-6.5%,-9.9,x,2.3%
COc1ccc(N(C(=O)C(C)C)S(=O)(=O)c2ccc3c(c2)n(C)c(=O)n3C)cc1,1.1,3.7%,-1.2%,-7.1,-4.6%,0.2%
CCCCc1nnc(NC(=O)C2=COCCO2)s1,-0.8,-0.3%,-6.0%,6.3,x,-3.4%
COc1ccc(Cc2nc3ccc(C(=O)N4CCCC4)cc3o2)cc1,-0.9,-1.4%,-0.2%,-3.6,x,-6.6%
O=C(Cn1sc2ccccc2c1=O)Nc1ccc(Cl)cc1,-81.8*,x,0.6%,-10.6,x,x
CC(O)/C=C/c1cccc[n+]1C (stereo unspecified),x,0.4%,-4.2%,-2.9,7.94µM*,4.5%
CCOC(=O)N1CCc2c(sc3c2C(=O)NC(c2cc(OC)c(OC)c(OC)c2)N3)C1 (stereo unspecified),x,-0.9%,i,-1.5,x,-7.5%
O=C(/C=C/c1cccs1)Nc1ccc([N+](=O)[O-])cc1,-12.7,5.3%,-3.5%,5.4,0.3%,36.7%
N#CC1=C(N)NC(=S)C(C(N)=O)C1c1ccc([N+](=O)[O-])cc1 (stereo unspecified),-56.4*,3.3%,5.0%,-3.9,-4.6%,-9.2%
COc1ccc(C(=O)COC(=O)c2cccnc2Cl)c(OC)c1,-74.5*,u,i,-11.6,9.5%,-22.2%
COC(=O)CNC(=O)CNC1(C(=O)NCCc2c[nH]c3ccccc23)CCCCC1,x,x,x,0.3,x,x
